Data on five compounds can be found in PubChem BioAssay.

The nature of test [1]: signal quenchers or enhancers, Cy5 substrate/SSB – biochemical, NIH Clinical Collection, E. coli SSB, artefact control for HCV NS3 helicase inhibitor project (AID 743268; call rule not given here). The note with it: Cy5-oligo bound E. coli SSB, fluorescence interference.
For test [2], the system named is Hepatitis C virus NS3 helicase. Put plainly: blockers of NS3h binding to DNA – biochemical, fluorescence polarization, NIH Clinical Collection, primary screen (AID 743270; call rule not given here). The settings on record: NS3 helicase binding to Cy5-dT15 DNA, stronger effect = higher value, concentration not given here.
The target in test [3] is Single-stranded DNA-binding protein (Escherichia coli (strain K12)) (UniProt P0AGE0). Put plainly: SSB-ssDNA binding inhibitors – biochemical, fluorescence polarization, NIH Clinical Collection, counter-screen for HCV NS3 helicase inhibitor project (AID 743271; in the data active = inhibition above about 28%). The settings on record: E. coli SSB-DNA binding, stronger effect = higher value, concentration not given here.
Test [4] is described as follows: compounds distorting NS3 helicase fluorescence signal – biochemical, NIH Clinical Collection, artefact control for HCV NS3 helicase inhibitor project (AID 743272; call rule not given here;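 note: HCV NS3 helicase with a Cy5 labelled single stranded DNA probe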). The settings on record: fluorescence interference counterscreen, HCV NS3 helicase assay; stronger effect = lower value.
The target in test [5] is 6-phosphogluconate dehydrogenase, decarboxylating (Homo sapiens) (UniProt P52209). Put plainly: inhibition of human phosphogluconate dehydrogenase – biochemical, recombinant enzyme, NADPH absorbance, primary screen (AID 1159550;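 active = at least 20% inhibition of 6-phosphogluconate dehydrogenase activity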). The note with it: recombinant 6PGD, NADPH absorbance 341 nm; at 10 µM; stronger effect = higher value.
6-phosphogluconate dehydrogenase, decarboxylating (Homo sapiens), sequence (P52209 whole entry, looked up): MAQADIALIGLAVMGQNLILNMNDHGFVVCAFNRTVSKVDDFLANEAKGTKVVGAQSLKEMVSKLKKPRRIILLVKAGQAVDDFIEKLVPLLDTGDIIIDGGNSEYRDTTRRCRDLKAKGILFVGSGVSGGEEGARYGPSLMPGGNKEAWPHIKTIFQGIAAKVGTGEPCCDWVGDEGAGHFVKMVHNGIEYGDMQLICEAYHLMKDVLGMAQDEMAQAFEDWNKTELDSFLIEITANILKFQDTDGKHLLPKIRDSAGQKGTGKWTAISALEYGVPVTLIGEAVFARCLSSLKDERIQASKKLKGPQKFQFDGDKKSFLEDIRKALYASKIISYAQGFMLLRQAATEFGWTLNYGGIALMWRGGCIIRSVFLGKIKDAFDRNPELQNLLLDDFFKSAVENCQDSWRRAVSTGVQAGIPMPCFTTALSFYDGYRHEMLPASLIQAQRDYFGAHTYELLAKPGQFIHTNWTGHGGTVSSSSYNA
A short description of test [6]: modulation of C. elegans fzo-1 (AID 1259413; call rule not given here;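 note: fzo-1 mutant C. elegans worms in liquid wells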). The note with it: C. elegans fzo-1 modulator screen, mean read-out; stronger effect = higher value.
The nature of test [7]: EMT-state selective cytotoxicity in co-culture – imaging, PC-3E GFP, TEM4-18 mCherry, primary screen (AID 1345086;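 active = compounds killing one labelled cell type while sparing the other, by normalised counts and ratio limits, not self-fluorescent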;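 for all read-outs here: cells exposed to compound for 72 h before imaging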;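 for red/green cell ratio (normalised): normalised mesenchymal count divided by normalised epithelial count so high means epithelial killing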). The note with it: PC-3E GFP / TEM4-18 mCherry co-culture, imaging cell counts, at 1 µM; for red/green cell ratio (normalised): actives lie on both sides, counts scaled to control wells, 1 = unselective.
Test [8] can be described thus: viability loss with induced miR-34 in A549 – imaging, A549 dox-inducible miR-34, nuclei and caspase counts, primary screen (AID 1347080;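 active = compounds whose cell count with miR-34 switched on is under 0.7 times the count with it off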). The note with it: A549 miR-34 inducible, Hoechst nuclei count, 48 h.
Test [9] is described as follows: MELAS cybrid and Rieske KO viability enhancers – cell-based, MELAS cybrids, Rieske KO mouse fibroblasts, CellTiter-Glo, primary screen (AID 1508586;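 active = mean z-score across replicates of 1.96 or higher in either the MELAS or the Rieske mutant cell line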;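 note: z relative to plate mean and SD of compound and empty wells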). The settings on record: low glucose.
Test [10] has as its target NAD(+) hydrolase SARM1 (Homo sapiens) (UniProt Q6SZW1). Put plainly: blocking NAD cleavage by SARM1 SAM-TIR – cell lysate, NAD-Glo luminescence (AID 1508614;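 active = compound whose remaining NAD level is above about 45 nM, limit read from the data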;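 note: higher remaining NAD means stronger inhibition of SARM1 NADase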). The settings on record: SAM-TIR HEK293T lysate NADase, at 1 µM, stronger effect = higher value.
The target of test [11] is Mitogen-activated protein kinase 7 (Homo sapiens) (UniProt Q13164). Put plainly: Gal4-ERK5 driven luciferase induction – cell-based, HTS, primary screen (AID 1508626;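 active = luciferase signal above three times the same-plate solvent-only control wells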;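 note: luciferase driven by Gal4-ERK5 fusion binding five Gal4 sites before minimal TATA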). The settings on record: HeLa Gal4-ERK5 transactivation, 18 h, at 5 µM, stronger effect = higher value.
Mitogen-activated protein kinase 7 (Homo sapiens), sequence (Q13164 whole entry, looked up, the tested form may be a part): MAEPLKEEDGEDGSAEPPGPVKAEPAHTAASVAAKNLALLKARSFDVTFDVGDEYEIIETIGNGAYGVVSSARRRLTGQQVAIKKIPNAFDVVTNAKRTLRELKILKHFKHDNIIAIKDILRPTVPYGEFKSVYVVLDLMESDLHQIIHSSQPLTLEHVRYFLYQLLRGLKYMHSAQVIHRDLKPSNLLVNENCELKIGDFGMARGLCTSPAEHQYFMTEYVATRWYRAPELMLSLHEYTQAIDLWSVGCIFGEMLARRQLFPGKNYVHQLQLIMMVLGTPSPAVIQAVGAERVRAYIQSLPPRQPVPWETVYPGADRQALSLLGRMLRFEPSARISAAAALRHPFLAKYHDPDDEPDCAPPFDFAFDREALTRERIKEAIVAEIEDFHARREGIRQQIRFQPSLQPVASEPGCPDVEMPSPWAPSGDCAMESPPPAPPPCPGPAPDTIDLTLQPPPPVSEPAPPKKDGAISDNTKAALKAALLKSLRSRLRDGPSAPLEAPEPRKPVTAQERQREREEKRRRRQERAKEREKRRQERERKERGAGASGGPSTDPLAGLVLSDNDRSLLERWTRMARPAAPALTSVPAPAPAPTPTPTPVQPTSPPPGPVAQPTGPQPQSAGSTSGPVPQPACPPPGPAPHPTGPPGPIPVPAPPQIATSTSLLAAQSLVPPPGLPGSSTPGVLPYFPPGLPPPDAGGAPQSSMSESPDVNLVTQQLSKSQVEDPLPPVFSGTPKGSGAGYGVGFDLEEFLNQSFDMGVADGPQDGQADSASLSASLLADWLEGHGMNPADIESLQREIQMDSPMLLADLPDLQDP
Test [12] in a line: galactose survival enhancers in mitochondrial complex I cybrids – cell-based, galactose medium, ATP luminescence, primary screen (AID 1645843;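 active = z-score of at least 1.8 in each of two replicates, scored against plate mean and spread of sample wells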;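 note: positive z means more ATP and so rescue of galactose-driven cybrid death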). The settings on record: complex I mutant cybrid cells, 72 h, stronger effect = higher value.
A further test concerns F380Y. In words: BK channel mutant inhibitors and activators – cell-based, U2OS BacMam, thallium flux, beta subunits, selectivity assay, profiling panel (AID 1259406).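 Note: initial slope of Thallos dye fluorescence rise after thallium is added; log ratio against the mean of 0.3% DMSO vehicle wells on the same plate.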 The note with it: U2OS BacMam BK variants, at 30 µM.
A further test concerns F380Y/beta2Delta. The description is as above. The settings on record: U2OS BacMam BK variants, at 30 µM.
Test [13] concerns the target Calcium-activated potassium channel subunit alpha-1 (Homo sapiens) + Leucine-rich repeat-containing protein 26 (Homo sapiens) (UniProt Q12791+Q2I0M4). The description is as above. The settings on record: U2OS BacMam BK variants, F380Y/Slo1WT/gamma1, at 30 µM.
In the next test the test system is R275C. The description is as above. The settings on record: U2OS BacMam BK variants, at 30 µM.
The next test deals with R275C/beta1. Described as above. The settings on record: U2OS BacMam BK variants, at 30 µM.
Another test relates to R275C/beta2Delta. Described as above. The note with it: U2OS BacMam BK variants, at 30 µM.
A short description of test [14]: P. berghei load reduction in hepatocytes – cell-based, HepG2, luciferase luminescence, HepG2 viability, primary screen (AID 624349; in the data active = parasite load remaining mostly below about 12%, no sharp cut-off; inactive = mostly above about 10%;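 note: 100% = mean of DMSO negative control wells on the same plate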). The note with it: P. berghei liver stage in HepG2, luciferase luminescence, concentration not given here; parasite load remaining: stronger effect = lower value; viability: measured here: HepG2 viability without parasites.
[15] abbreviates: measured here: epithelial PC-3E GFP cell survival.
[16] abbreviates: measured here: mesenchymal TEM4-18 mCherry cell survival.
The mark [17] stands for this setting: stronger effect = lower value, cell number ratio, induced over uninduced.
Setting [18] is: measured here: relative caspase fold change +Dox/-Dox.
[19] abbreviates: measured here: total cells with miR-34 induction, stronger effect = lower value.
The mark [20] stands for this setting: measured here: total cells without miR-34 induction.
[21] abbreviates: MELAS cybrid survival, CellTiter-Glo 48 h, stronger effect = higher value.
The mark [22] stands for this setting: Rieske KO mouse fibroblast survival, CellTiter-Glo 72 h.

Several values for one entry are separate records, joined by “and”; a condition that tells them apart may be missing. Equal values may be shown once. Activity calls are given as the source filed them.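 Rule for the calls, unless noted: active = thallium flux through the channel raised or lowered by more than 3 SD from vehicle-only wells, actives on both sides; inactive = the rest.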

Calcium-activated potassium channel subunit alpha-1 (Homo sapiens) + Leucine-rich repeat-containing protein 26 (Homo sapiens), sequence (Q2I0M4 whole entry, looked up, one chain of several): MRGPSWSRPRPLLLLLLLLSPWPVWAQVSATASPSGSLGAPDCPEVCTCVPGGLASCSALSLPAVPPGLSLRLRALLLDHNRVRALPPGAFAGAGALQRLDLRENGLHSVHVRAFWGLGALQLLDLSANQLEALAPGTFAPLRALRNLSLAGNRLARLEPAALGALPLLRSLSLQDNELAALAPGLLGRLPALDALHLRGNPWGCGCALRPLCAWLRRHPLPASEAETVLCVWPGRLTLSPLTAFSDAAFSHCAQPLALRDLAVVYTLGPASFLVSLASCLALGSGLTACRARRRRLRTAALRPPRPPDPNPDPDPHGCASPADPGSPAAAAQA
NAD(+) hydrolase SARM1 (Homo sapiens), sequence (Q6SZW1 whole entry, looked up, the tested form may be a part): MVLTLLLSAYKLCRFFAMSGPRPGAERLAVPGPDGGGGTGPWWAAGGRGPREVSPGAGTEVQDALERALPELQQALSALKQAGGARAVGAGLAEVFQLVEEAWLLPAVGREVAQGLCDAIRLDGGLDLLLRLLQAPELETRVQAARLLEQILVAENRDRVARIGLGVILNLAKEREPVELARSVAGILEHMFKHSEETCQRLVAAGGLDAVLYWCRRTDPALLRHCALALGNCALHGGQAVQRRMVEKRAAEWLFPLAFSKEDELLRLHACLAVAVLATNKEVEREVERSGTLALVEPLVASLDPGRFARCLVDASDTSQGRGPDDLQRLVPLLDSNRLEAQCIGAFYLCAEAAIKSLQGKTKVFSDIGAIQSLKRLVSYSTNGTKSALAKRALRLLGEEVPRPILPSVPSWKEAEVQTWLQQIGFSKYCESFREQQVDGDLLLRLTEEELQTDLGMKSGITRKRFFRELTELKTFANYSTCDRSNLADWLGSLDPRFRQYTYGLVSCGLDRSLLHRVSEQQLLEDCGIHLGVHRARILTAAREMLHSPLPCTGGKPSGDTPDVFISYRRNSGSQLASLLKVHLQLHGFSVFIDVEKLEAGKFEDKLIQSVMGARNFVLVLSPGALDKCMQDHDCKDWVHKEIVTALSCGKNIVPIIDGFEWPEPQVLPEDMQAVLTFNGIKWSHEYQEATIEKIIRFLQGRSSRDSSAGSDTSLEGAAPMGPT

With `Nc1ncnc2c1ncn2[C@@H]1O[C@H](CO)[C@@H](O)[C@@H]1O`, the fluorescence ratio in test [1] and in [4] was 1 (inactive) throughout. Besides, the inhibition was -4.09% (inactive) in [2], -1.24% (inactive) in test [3] and -15.7% (inactive) in test [5]. The mean signal in test [6] was 237 (inactive). In addition, in [7], the red/green cell ratio (normalised) is 0.96 (inactive). Moreover, the normalised cell number in [7] (setting [15]) is 0.99; in [7] (setting [16]), 0.95. The fold change was 0.95 (inactive) and 0.835 (inactive) and 0.86 (inactive) in [8] (setting [17]); 2.09 and 4.39 and 1.09 in [8] (setting [18]). The cell count was 9780 and 10000 and 8360 in test [8] (setting [19]); 10300 and 12000 and 9720 in test [8] (setting [20]). Further, the z-score in test [9] (setting [21]) is -2.73 (inactive) and -2.26 (inactive); in [9] (setting [22]) it was 0.559 and 1.92; in test [12], -1.35 (inactive) and 1.67 (inactive). Further, in test [10], the remaining NAD is 10 nM (inactive). Further, the luciferase signal in test [11] is 160 AU (inactive). The log fold change Tl+ flux in the test with F380Y was -0.000678 (inactive); in the test on F380Y/beta2Delta it was 0.00163 (inactive); in test [13], 0.0271 (inactive); in the test on R275C it was 0.00664 (inactive); with R275C/beta1 it was -0.0305 (inactive); in the test on R275C/beta2Delta, -0.0267 (inactive).

With `COc1ccc(/C=C/C(=O)Nc2ccccc2C(=O)O)cc1OC`, the parasite load remaining in test [14] is 13.7% (inactive) and 10.8% (inactive) and 12.8% (inactive). In addition, the viability in test [14] is 99.2% and 76.6% and 140%. Also, the fluorescence ratio in test [1] is 1.05 (inactive); in test [4], 0.99 (inactive). For the same compound, the inhibition in [2] was 0.4% (inactive); in [3] it was -1.64% (inactive); in [5], 5.84% (inactive). For the same compound, in [6], the mean signal was 225 (inactive). For the same compound, the red/green cell ratio (normalised) in test [7] is 0.8 (inactive). The normalised cell number was 1.21 in test [7] (setting [15]) and 0.98 in test [7] (setting [16]). Further, the z-score is 0.761 (inactive) and 0.318 (inactive) in [9] (setting [21]); -0.0722 and 0.758 in test [9] (setting [22]); 1.34 (inactive) and 0.925 (inactive) and 0.79 (inactive) in test [12]. The remaining NAD in test [10] was 10 nM (inactive). Further, the log fold change Tl+ flux with F380Y is -0.0454 (inactive); in the test with F380Y/beta2Delta, -0.0218 (inactive); in test [13], -0.0322 (inactive); in the test on R275C, -0.0585 (inactive); in the test with R275C/beta1, -0.0786 (inactive); in the test on R275C/beta2Delta, 0.0483 (inactive).

As to `COC(=O)[C@H](c1ccccc1Cl)N1CCc2sccc2C1`, the fluorescence ratio in test [1] and in test [4] was 1 (inactive) each time. Besides, the results for the inhibition in test [2], in [3] and in test [5] were -9.55% (inactive), 3.34% (inactive) and 3.19% (inactive), respectively. Moreover, in [6], the mean signal was 252 (inactive). Moreover, the red/green cell ratio (normalised) in test [7] was 1.19 (inactive). Further, the normalised cell number was 1.15 in [7] (setting [15]) and 1.36 in test [7] (setting [16]). Further, the fold change is 0.979 (inactive) and 0.893 (inactive) and 0.849 (inactive) in test [8] (setting [17]); 1.69 and 3.06 and 2.09 in [8] (setting [18]). In addition, the cell count in [8] (setting [19]) was 9850 and 11200 and 8380; in test [8] (setting [20]), 10100 and 12600 and 9870. Further, the z-score in test [9] (setting [21]) is -0.401 (inactive) and -0.448 (inactive); in test [9] (setting [22]), -0.332 and -1.48; in [12], -0.555 (inactive) and -0.06 (inactive). In addition, in [10], the remaining NAD is 10 nM (inactive). The luciferase signal in test [11] is 20 AU (inactive). The log fold change Tl+ flux was -0.0366 (inactive) in the test on F380Y; -0.0129 (inactive) in the test on F380Y/beta2Delta; -0.0336 (inactive) in [13]; 0.027 (inactive) with R275C; -0.0372 (inactive) in the test with R275C/beta1; -0.0599 (inactive) in the test on R275C/beta2Delta.

As for `CC(=O)OC1CCC2(C)C3=C(CC[C@H]2C1(C)C)[C@@]1(C)CC[C@@H]([C@@H](C)CCC=C(C)C)[C@]1(C)CC3` (stereo partly specified), the inhibition in test [5] was -9.29% (inactive).

`CC(=O)OC1CC[C@@]2(C)C(CC[C@]3(C)C2CCC2C4CC(C)(C)CCC4(C(=O)O)CC[C@]23C)C1(C)C` (stereo partly specified): the inhibition in test [5] is 5.8% (inactive).
